Laboratory results taken from PubChem BioAssay (EPA / NIEHS).
Results filed as inconclusive are left out. Activity calls are given as the source filed them. How the source made its calls: active means hit-call score of the fitted dose curve at least 0.9, where 1 is the maximum; inconclusive means response in the unintended direction; inactive means score below 0.9.

target: rat Corticotropin Releasing Factor Receptor (CRF), Crhr1 (gene 58959) (UniProt P35353); assay: NVS_GPCR_rCRF: NovaScreen (NVS) G Protein-Coupled Receptor Assay for rat Corticotropin Releasing Factor Receptor (CRF) (AID 2283300)
Sequence (P35353 whole entry, looked up): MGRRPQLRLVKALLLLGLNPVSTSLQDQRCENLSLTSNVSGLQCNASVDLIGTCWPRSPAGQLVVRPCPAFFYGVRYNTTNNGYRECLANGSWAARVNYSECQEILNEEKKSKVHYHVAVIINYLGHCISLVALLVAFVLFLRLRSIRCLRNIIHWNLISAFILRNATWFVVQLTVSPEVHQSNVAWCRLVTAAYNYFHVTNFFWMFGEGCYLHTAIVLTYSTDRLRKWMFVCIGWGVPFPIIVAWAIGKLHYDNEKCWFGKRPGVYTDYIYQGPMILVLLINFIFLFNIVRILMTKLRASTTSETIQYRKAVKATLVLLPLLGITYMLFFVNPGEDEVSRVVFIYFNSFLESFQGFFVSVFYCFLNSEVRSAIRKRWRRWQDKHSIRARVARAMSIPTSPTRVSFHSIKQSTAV
Experimental: NVS_GPCR_rCRF is a biochemical, single-readout assay that uses extracted gene-proteins from Rat cortical membranes in a tissue-based cell-free assay. Measurements were taken 2 hours after chemical dosing in a 96-well plate.NVS_GPCR_rCRF is one of one assay component(s) measured or calculated from the NVS_GPCR_rCRF assay. It is designed to make measurements of radioligand binding, a form of binding reporter, as detected with scintillation counting signals by […] radiodetection technology.Data from the assay component NVS_GPCR_rCRF was analyzed into 1 assay endpoint. This assay endpoint, NVS_GPCR_rCRF, was analyzed in the positive analysis fitting direction relative to DMSO as the negative control and baseline of activity. Using a type of binding reporter, loss-of-signal activity can be used to understand changes in the binding as they relate to the gene Crhr1. Furthermore, this assay endpoint can be referred to as a primary readout, because the performed assay has only produced 1 assay endpoint. To generalize the intended target to other relatable targets, this assay endpoint is annotated to the gpcr intended target family, where the subfamily is secretin receptor.
Binding assays used specific radioligands (tritiated, iodinated) with non-radioactive competitive displacement ligands in agonist or antagonist protocols (as indicated) and various reference compounds and inhibitors to titrate specific binding to receptors and transporters. Most enzyme assays (CYPs, kinases, phosphatases, proteases, HDACs) used recombinant protein and specific substrates (fluorescence mostly, some colorimetric and radioactive) and inhibitors, followed by a biochemical separation of substrate and product. All assays for the biochemical HTS were initially run in duplicate at a single concentration (10 uM for CYP450 assays and 25 uM for all others). […] Each assay was run with positive and negative controls, and concurrent controls on every plate. The follow-up (secondary) screen tested active chemical-pairs in concentration series, as well as a few additional assays not tested in the primary screen, some selected negative inactives, and several cases re-run in the concentration series for confirmatory purposes.

Structure (SMILES) | AC50 | outcome
S=C([S-])NCCNC(=S)[S-].[Mn+2] | 12.5 µM (active) | –
O=C(O)c1cccc(C[C@@H]2COc3ccc(OCc4nc5cc(F)ccc5s4)cc3[C@@H]2O)c1 | – | inactive
C1CCC(SSC2CCCCC2)CC1 | – | inactive
CCN(CC)C(=S)SSC(=S)N(CC)CC | – | inactive
CCC(C)(C)C1CCC(O)CC1 (configuration not stated) | – | inactive
Cc1oc(-c2ccccc2)nc1CCOc1cccc2c1ccn2CCC(=O)O | – | inactive
Cc1cc(C)c(O)c(C)c1 | – | inactive
C[C@]12CC[C@@H]3c4ccc(O)cc4CC[C@H]3[C@@H]1CCC2=O | – | inactive
COCCOCCOCCOC | – | inactive
O=C(OCCCCCOC(=O)c1ccccc1)c1ccccc1 | – | inactive
CN(C)c1ccc(N=NS(=O)(=O)O)cc1 | – | inactive
OCCO | – | inactive
CCNc1nc(N)nc(Cl)n1 | – | inactive
OCCC(F)(F)C(F)(F)C(F)(F)C(F)(F)C(F)(F)C(F)(F)C(F)(F)C(F)(F)F | – | inactive
CCC(O)=C1C(=O)CC(C(=O)O)CC1=O (configuration not stated) | – | inactive
S=C(S)NCCNC(=S)S.[Mn+2].[S-]C([S-])=NCCN=C([S-])[S-].[Zn+2] | 25 µM (active) | –
O=c1[nH]sc2ccccc12 | 17 µM (active) | –
